Compounds without any hit were thinned out: in the full panel of roughly 83,000, 20% have a hit.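 The test compound was applied at a single concentration to cells in 96-well plates for 48 hours, and percent growth was recorded.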 Calls of active or inactive are those of the source. The calls were made as follows: active = growth percent below 10; inactive = the rest.
Legend:
Assay in all cases: NCI-60 one-dose screen, 48 h (100 = growth as untreated, 0 = no growth, -100 = all killed)
HCT-15 colon = conditions: 10 µM unless noted
HT29 colon = conditions: 10 µM unless noted
SNB-75 CNS = conditions: 10 µM unless noted
SNB-19 CNS = conditions: 10 µM unless noted
U251 CNS = conditions: 10 µM unless noted
SK-MEL-5 melanoma = conditions: 10 µM unless noted
UACC-62 melanoma = conditions: 10 µM unless noted
LOX IMVI melanoma = conditions: 10 µM
SK-MEL-28 melanoma = conditions: 10 µM unless noted
SN12C renal = conditions: 10 µM unless noted
UO-31 renal = conditions: 10 µM unless noted
TK-10 renal = conditions: 10 µM unless noted
ACHN renal = conditions: 10 µM unless noted
CAKI-1 renal = conditions: 10 µM unless noted
A498 renal = conditions: 10 µM unless noted
CCRF-CEM leukemia = conditions: 10 µM unless noted
MOLT-4 leukemia = conditions: 10 µM unless noted
SK-MEL-2 melanoma = conditions: 10 µM unless noted
EKVX NSCLC = conditions: 10 µM unless noted
PC-3 prostate = conditions: 10 µM unless noted

Measured: growth

O=C(O)c1cccc(-n2ncc(Cl)c(Cl)c2=O)c1
inactive: HCT-15 colon 98.5% | HT29 colon 113% | SNB-75 CNS 81.1% | SNB-19 CNS 102% | U251 CNS 101% | SK-MEL-5 melanoma 98% | UACC-62 melanoma 97.2% | LOX IMVI melanoma 92.2% | SK-MEL-28 melanoma 102% | SN12C renal 100% | UO-31 renal 107% | TK-10 renal 154% | ACHN renal 106% | CAKI-1 renal 98.6% | A498 renal 113% | CCRF-CEM leukemia 98.3% | MOLT-4 leukemia 96.5%

Cc1c(-c2ccc(C3CCCCC3)cc2)nc2ccc(F)cc2c1C(=O)O
active: LOX IMVI melanoma 8.7%
inactive: HCT-15 colon 25.1% | HT29 colon 31.6% | SNB-75 CNS 62.7% | SNB-19 CNS 61.7% | U251 CNS 44.2% | SK-MEL-5 melanoma 32.9% | UACC-62 melanoma 43.3% | SK-MEL-28 melanoma 60.8% | SN12C renal 45.2% | UO-31 renal 34.3% | TK-10 renal 74.7% | ACHN renal 43% | A498 renal 89.7% | CCRF-CEM leukemia 35.7%

OCC1CCC(O)C(CO)N1 (stereo not given)
inactive: HCT-15 colon 94.1% | HT29 colon 108% | SNB-75 CNS 70.2% | SNB-19 CNS 105% | U251 CNS 100% | SK-MEL-5 melanoma 108% | UACC-62 melanoma 105% | LOX IMVI melanoma 100% | SK-MEL-28 melanoma 96.3% | SK-MEL-2 melanoma 129% | EKVX NSCLC 92.3% | SN12C renal 103% | UO-31 renal 90.8% | TK-10 renal 121% | ACHN renal 100% | A498 renal 91.5% | MOLT-4 leukemia 106%

CC(=O)Oc1c(Cl)cccc1-c1ccccc1
inactive: HCT-15 colon 108% | HT29 colon 98.1% | SNB-75 CNS 103% | SNB-19 CNS 98.9% | U251 CNS 90% | SK-MEL-5 melanoma 101% | LOX IMVI melanoma 103% | SK-MEL-28 melanoma 112% | SK-MEL-2 melanoma 98.9% | EKVX NSCLC 103% | SN12C renal 96.6% | TK-10 renal 107% | ACHN renal 108% | A498 renal 96.9% | CCRF-CEM leukemia 101% | MOLT-4 leukemia 107%

Clc1cccc(Cl)c1C1CSc2ccccc2N=C1c1ccccc1 (stereo not given)
inactive: HCT-15 colon 54.7% | HT29 colon 26.8% | SNB-75 CNS 64.9% | SNB-19 CNS 97.4% | SK-MEL-5 melanoma 86.8% | UACC-62 melanoma 68.9% | SK-MEL-28 melanoma 90.4% | SK-MEL-2 melanoma 90.2% | SN12C renal 75.5% | UO-31 renal 55.3% | TK-10 renal 117% | ACHN renal 76.8% | A498 renal 124% | MOLT-4 leukemia 20.1%
active: LOX IMVI melanoma -4.86%

Nc1ccccc1SC1CC(=O)N(c2ccc(Cl)c(Cl)c2)C1=O (stereo not given)
inactive: HCT-15 colon 118% | HT29 colon 96.2% | SNB-75 CNS 79.9% | SNB-19 CNS 96.6% | U251 CNS 103% | SK-MEL-5 melanoma 104% | UACC-62 melanoma 87.6% | LOX IMVI melanoma 98.5% | SK-MEL-28 melanoma 108% | SK-MEL-2 melanoma 12.9% | EKVX NSCLC 86.4% | SN12C renal 115% | UO-31 renal 72.6% | TK-10 renal 137% | ACHN renal 108% | A498 renal 84.8% | MOLT-4 leukemia 109%

BrCc1cccc(C[P+](c2ccccc2)(c2ccccc2)c2ccccc2)c1
inactive: HCT-15 colon 92.5% | HT29 colon 50.7% | SNB-75 CNS 47.6% | SNB-19 CNS 52.3% | U251 CNS 19.4% | SK-MEL-5 melanoma 22.6% | UACC-62 melanoma 54.7% | LOX IMVI melanoma 40.2% | SK-MEL-28 melanoma 67.6% | SK-MEL-2 melanoma 70.4% | EKVX NSCLC 44.6% | SN12C renal 57.7% | UO-31 renal 70.7% | TK-10 renal 90.8% | ACHN renal 82.7% | A498 renal 84.1% | MOLT-4 leukemia 84.9%

FC(F)(F)c1cc(NC2=NCCN=C(Nc3cc(C(F)(F)F)cc(C(F)(F)F)c3)SS2)cc(C(F)(F)F)c1
inactive: HCT-15 colon 37.8% | HT29 colon 49% | SNB-75 CNS 71.5% | SNB-19 CNS 56.5% | U251 CNS 23.3% | SK-MEL-5 melanoma 50.2% | UACC-62 melanoma 35.6% | LOX IMVI melanoma 50.5% | SK-MEL-28 melanoma 74.7% | SN12C renal 47.2% | UO-31 renal 35.1% | TK-10 renal 58.4% | ACHN renal 43.5% | CAKI-1 renal 48.1% | A498 renal 58% | CCRF-CEM leukemia 28.8%

CNc1ccccc1C(=O)N/N=C/C=C/c1ccccc1
active: HT29 colon 3.82% | SNB-75 CNS -15.6% | SK-MEL-2 melanoma 3.74% | A498 renal -8.31%
inactive: HCT-15 colon 33.8% | SNB-19 CNS 53.9% | PC-3 prostate 18.7% | SK-MEL-5 melanoma 18.2% | UACC-62 melanoma 49.3% | LOX IMVI melanoma 14.7% | SK-MEL-28 melanoma 39.3% | SN12C renal 48.7% | UO-31 renal 43.8% | TK-10 renal 31.1% | ACHN renal 58.2% | CAKI-1 renal 12.7% | CCRF-CEM leukemia 12% | MOLT-4 leukemia 18.5%

CC(=O)O[C@H]1CC[C@]2(C)C3=C(C(=O)C[C@H]2C1(C)C)[C@]1(C)CC[C@H]([C@H](C)CCC(=O)O)[C@@]1(C)CC3=O
inactive: HCT-15 colon 95.5% | HT29 colon 89.7% | SNB-75 CNS 91.7% | SNB-19 CNS 108% | U251 CNS 101% | SK-MEL-5 melanoma 102% | LOX IMVI melanoma 98.1% | SK-MEL-28 melanoma 105% | SK-MEL-2 melanoma 95.3% | EKVX NSCLC 90.8% | SN12C renal 106% | UO-31 renal 92.2% | TK-10 renal 98.4% | ACHN renal 103% | A498 renal 84.9% | CCRF-CEM leukemia 98.9% | MOLT-4 leukemia 98%

Cc1[nH]nc(C(N)=O)c1[N+](=O)[O-]
inactive: HCT-15 colon 95.2% | HT29 colon 108% | SNB-75 CNS 99.6% | SNB-19 CNS 93.2% | U251 CNS 103% | SK-MEL-5 melanoma 91.2% | UACC-62 melanoma 90.3% | LOX IMVI melanoma 97.2% | SK-MEL-28 melanoma 93.2% | SK-MEL-2 melanoma 119% | SN12C renal 98.4% | UO-31 renal 96.8% | TK-10 renal 106% | ACHN renal 99.3% | CAKI-1 renal 102% | A498 renal 78.4% | CCRF-CEM leukemia 105%

CCCC(OC(C)=O)c1ccc2c(c1)OCO2 (stereo not given)
inactive: HCT-15 colon 115% | HT29 colon 103% | SNB-75 CNS 96.9% | SNB-19 CNS 105% | U251 CNS 96% | SK-MEL-5 melanoma 102% | UACC-62 melanoma 102% | LOX IMVI melanoma 103% | SK-MEL-28 melanoma 106% | EKVX NSCLC 117% | SN12C renal 106% | UO-31 renal 86.8% | TK-10 renal 106% | ACHN renal 111% | CAKI-1 renal 101% | A498 renal 96.7% | CCRF-CEM leukemia 105% | MOLT-4 leukemia 107%

COc1ccc(C2CC(c3ccccc3)=Nc3ccccc3S2)cc1 (stereo not given)
inactive: HCT-15 colon 98.3% | HT29 colon 92.8% | SNB-75 CNS 80.7% | SNB-19 CNS 93.8% | PC-3 prostate 82.7% | SK-MEL-5 melanoma 94.2% | UACC-62 melanoma 97.9% | LOX IMVI melanoma 95% | SK-MEL-28 melanoma 98.4% | SK-MEL-2 melanoma 85.6% | SN12C renal 103% | UO-31 renal 57.5% | TK-10 renal 113% | ACHN renal 103% | CAKI-1 renal 84% | A498 renal 91.8% | CCRF-CEM leukemia 85.2% | MOLT-4 leukemia 77.6%

CCNc1ncnc2[nH]ncc12
inactive: HCT-15 colon 102% | HT29 colon 108% | SNB-75 CNS 88.9% | SNB-19 CNS 104% | U251 CNS 101% | SK-MEL-5 melanoma 101% | LOX IMVI melanoma 98% | SK-MEL-28 melanoma 111% | SK-MEL-2 melanoma 101% | EKVX NSCLC 88.6% | SN12C renal 96.9% | UO-31 renal 99.7% | TK-10 renal 102% | ACHN renal 98.2% | A498 renal 96.9% | CCRF-CEM leukemia 30.1% | MOLT-4 leukemia 134%
